# Screening results: PubChem, National Center for Advancing Translational Sciences (NCATS)
# The list is not random: actives were taken first. Their share in the collection is about 7.5%.
# HCV inhibitor: blocks hepatitis C virus. hit rate 3.4% among 340,000. Potency, µM (series often up to 41.8 µM), for the others: at the highest dose activity change, negative = inhibition, actives largely listed as inhibitors. Huh7.5.1 HCVcc-Cre infection, luciferase reporter, 44 h; further: potency means the concentration at half of the fitted maximal effect
#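 Infectious HCV cell culture screen: compound-treated cells (1,000/well, pre-plated 4 h) are infected with HCVcc-Cre at roughly 0.5 moi and grown 44 h. Infection is quantified by luciferase signal after 15 min substrate incubation at room temperature.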
# FMDV antiviral: foot and mouth disease virus antiviral activity | FMDV antiviral cell-based qHTS | AID 1159524 | hit rate 1.2% among 410,000 | Potency, µM (top dose mostly 57.9 µM), for inactives: at the highest dose activity change, negative = inhibition, hits mostly inhibitors; calls by dose curve; tested in HEK293T cells; further: read-out not given here; potency means the concentration at half of the fitted maximal effect; nearly all actives have a fitted effect of over 45% in size
# Giardia FBPA inh: inhibitors of Giardia lamblia fructose-1,6-bisphosphate aldolase | hit rate 0.71% among 290,000 | A8B2U2 | Potency, µM (top dose mostly 59.6 µM), inactives show at the highest dose activity, negative = inhibition, usual class: inhibitors | purified Giardia FBPA; further: potency means the concentration at half of the fitted maximal effect; nearly all actives have a fitted effect of over 55% in size
# Target sequence (A8B2U2 whole entry, looked up): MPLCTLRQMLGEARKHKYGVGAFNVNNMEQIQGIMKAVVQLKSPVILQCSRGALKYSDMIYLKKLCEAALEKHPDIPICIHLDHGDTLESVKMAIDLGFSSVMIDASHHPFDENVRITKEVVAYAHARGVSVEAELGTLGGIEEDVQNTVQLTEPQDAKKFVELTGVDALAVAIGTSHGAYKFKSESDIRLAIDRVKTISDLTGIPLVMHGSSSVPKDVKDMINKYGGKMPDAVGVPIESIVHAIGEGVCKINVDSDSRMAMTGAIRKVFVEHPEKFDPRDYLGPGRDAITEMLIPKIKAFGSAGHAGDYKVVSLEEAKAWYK
#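 40 nM FBPA preincubated 10 min at RT with compound (up to 57.5 uM final), then substrate plus GAPDH/TPI/NAD/arsenate coupling and diaphorase/resazurin added. Fluorescence read after 20 min at RT, 525/598 nm.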
# Vaccinia mCherry: inhibitors of vaccinia virus infection (mCherry reporter signal); Potency, µM (top dose mostly 36.5 µM), for the others: at the highest dose activity change, negative = inhibition, usual class: inhibitors; AID 720579; hit rate 0.63% among 310,000; Vaccinia virus mCherry reporter infection, fluorescence; calls by dose curve; tested in A549 cells; further: potency means the concentration at half of the fitted maximal effect; nearly all actives have a fitted effect of over 35% in size
# VACV Venus inh: vaccinia inhibition (Venus reporter) | Vaccinia virus Venus reporter expression, fluorescence | Potency, µM (titrated, usually from 36.5 µM), inactives show top-dose activity change, negative = inhibition, hits mostly inhibitors | hit rate 0.46% among 330,000; calls by dose curve; tested in A549 cells; further: potency means the concentration at half of the fitted maximal effect; nearly all actives have a fitted effect of over 30% in size
# HCMV inh: inhibitors of human cytomegalovirus | HFF cells, HCMV-luciferase reporter, 72 h; hits give low values | activity change, negative = inhibition, % at 57.5 µM | hit rate 4.5% among 410,000; in the data active means activity change below about -60%; inconclusive means no clear call, values can overlap the other calls; inactive means above about -39%
#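 HFF cells seeded 16 h at 37C, treated with compounds, infected with luciferase-reporter HCMV at MOI 1 PFU/cell; luciferase read at 72 h post infection, normalized to buffer-only and Salinomycin controls.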
# An asterisk follows results filed as active; i = inactive; ? = inconclusive; / = not tested or not shown; + = active, no number; [ ] = dose if it differs, or a comment. Unless noted, the call rests on the fitted dose curve; in most records, active means well fitted curve in the direction sought with a large enough effect; inconclusive means small, poorly fitted or top-dose-only effect, or another doubt; inactive means no such curve, though single readings can be large; an effect the other way counts as inactive or inconclusive. On the % scale 0 is the no-effect control and ±100 the full control effect.
SMILES,HCV inhibitor,FMDV antiviral,Giardia FBPA inh,Vaccinia mCherry,VACV Venus inh,HCMV inh
CCOC(=O)c1noc2c1CCC2,/,-2%,/,4%,-12%,9
Cc1ccc(O)c(NC(=O)c2cc3nc4c(c(C(F)(F)F)n3n2)CCc2ccccc2-4)c1,6%,?,7%,-14%[1.46 µM],-7%,28
N#C/C(=C\C=C\c1ccccc1)c1nc(-c2ccc(Cl)cc2)cs1,-12%,-5%,-5%,i,-9%,-60*
CSCC(C)N1CCC(n2nccc2NC(=O)CCCc2ccccc2)CC1 (stereo not given),6%,-8%,6%,/,/,+
CC(=O)c1cccc(NC(=O)c2ccc(N(Cc3ccc(C)cc3)S(C)(=O)=O)cc2)c1,13µM*,?,0%,/,/,-7
CCC(=O)N1CCN(c2ccc(NC(=O)COc3cccc(C)c3C)cc2)CC1,-16%,-27%,18%,-26%,-13%,-25
NNC(=O)c1cn2ccccc2n1,5%,53%,-30%,/,/,-14
O=C(/C=C/Nc1ccc(F)cc1F)c1ccco1,?,-83%,-12%,-24%,-21%,119
NC(=O)c1sc(=S)n2c1[nH]c(=O)c1sccc12,-7%,-12%,-11%,-5%,0%,-15
CC(=O)Nc1ccc(S(=O)(=O)c2ccnc3cc(Cl)ccc23)cc1,/,32µM*,/,?,?,-83*
Cc1ccc(S(=O)(=O)N2CCN(CC(=O)N/N=C\c3ccc(Cl)c([N+](=O)[O-])c3)CC2)cc1,4.5µM*,-11%,2%,-13%,9%,?
C[C@H]1[C@@H](NS(=O)(=O)c2ccc(-c3ccccc3)cc2)CC[C@@]23CCCN2C(=O)CCC[C@@H]13,/,/,/,/,/,10
Cc1ccc(NC(=O)N/C=C/c2ccco2)c(C)c1,?,18%,-1%,/,/,14
Cc1cc(NC(=O)c2ccc([N+](=O)[O-])cc2Cl)ccc1NC(=O)c1ccco1,7.9µM*,2%,-2%,-14%,-4%,32
CCOC(=O)/C(=C\c1cn(C)c2ccccc12)[N+](=O)[O-],8%,28µM*,-7%,?,-23%,90
C=CCOC(=O)C1=C(C)N=C2SCCC(=O)N2C1/C=C/c1ccccc1 (stereo not given),?,1%,-7%,/,/,-103*
Cc1ccc(-c2noc(CSc3nnc(Cc4ccccc4)n3-c3ccc(Cl)cc3)n2)cc1,?,-22%,-5%,/,/,-12
CCCCN(C(=O)CCC(=O)Nc1cc(C)on1)C(C(=O)NC(C)(C)C)c1ccccc1Cl (stereo not given),1%,-1%,8%,-7%,5%,-14
CCOC(=O)c1[nH]c2ccccc2c1NC(=O)c1ccccc1F,/,-14%,/,-20%,-4%,-1
CC/C=C\C/C=C\C/C=C\C/C=C\C/C=C\CCCC(N)=O,/,/,1%,/,/,/
COc1ccc(N(CC(=O)Nc2ccc3c(c2)OCO3)S(=O)(=O)c2ccc(F)cc2)cc1,?,24%,-22%,-18%,-16%,-76*
CC(C)CS(=O)(=O)c1oc(-c2ccc(F)cc2)nc1S(=O)(=O)c1ccccc1,/,25µM*,/,-21%[7.34 µM],-12%[7.34 µM],-100*
O=C1/C(=C\c2ccccc2)CN(C(=O)CCN2CCCCC2)C/C1=C/c1ccccc1,?,7.9µM*,/,13µM*,11µM*,-100*
OC(c1ccc(Cl)cc1)c1ncc(-c2ccc(Oc3ccccc3)cc2)[nH]1 (stereo not given),/,-17%,/,10µM*,?,?
Cc1ccc(CN2CCC(Oc3cccc(C(=O)NCc4cccnc4)c3)CC2)o1,-11%,3%,/,/,/,-13
COc1ccc(-c2nn(-c3ccccc3)cc2CNC[C@H]2O[C@@H](n3cnc(C(N)=O)n3)[C@H](O)[C@@H]2O)cc1,30%,11%,/,-11%,-17%,-12
CC1CCN(c2nc3nonc3nc2Nc2ccc(F)cc2)CC1,11µM*,28µM*,0%,?,-19%,?
CCOC(=O)COc1cccc2c(=O)n(CC(=O)NCc3ccc(F)cc3)ccc12,10%,-13%,2%,/,/,?
